Compounds with a hit are over-represented: about 1.6% of the library has one in this group of screens.
KCNQ2 block: rat KCNQ2 potassium channel inhibitors, primary screen, cell-based, CHO-K1, FluxOR thallium flux, B-score; Potassium voltage-gated channel subfamily KQT member 2 (Rattus norvegicus), O88943; 20 min; active compounds read low; B-score at 10 µM; actives 1.1% (n = 310,000); AID 2156, 2009;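 active means fluorescence ratio B-score at most minus 3 library SDs, with starting brightness B-score within 2 library SDs, cut at about -5.5 in these data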
Target sequence (O88943 whole entry, looked up): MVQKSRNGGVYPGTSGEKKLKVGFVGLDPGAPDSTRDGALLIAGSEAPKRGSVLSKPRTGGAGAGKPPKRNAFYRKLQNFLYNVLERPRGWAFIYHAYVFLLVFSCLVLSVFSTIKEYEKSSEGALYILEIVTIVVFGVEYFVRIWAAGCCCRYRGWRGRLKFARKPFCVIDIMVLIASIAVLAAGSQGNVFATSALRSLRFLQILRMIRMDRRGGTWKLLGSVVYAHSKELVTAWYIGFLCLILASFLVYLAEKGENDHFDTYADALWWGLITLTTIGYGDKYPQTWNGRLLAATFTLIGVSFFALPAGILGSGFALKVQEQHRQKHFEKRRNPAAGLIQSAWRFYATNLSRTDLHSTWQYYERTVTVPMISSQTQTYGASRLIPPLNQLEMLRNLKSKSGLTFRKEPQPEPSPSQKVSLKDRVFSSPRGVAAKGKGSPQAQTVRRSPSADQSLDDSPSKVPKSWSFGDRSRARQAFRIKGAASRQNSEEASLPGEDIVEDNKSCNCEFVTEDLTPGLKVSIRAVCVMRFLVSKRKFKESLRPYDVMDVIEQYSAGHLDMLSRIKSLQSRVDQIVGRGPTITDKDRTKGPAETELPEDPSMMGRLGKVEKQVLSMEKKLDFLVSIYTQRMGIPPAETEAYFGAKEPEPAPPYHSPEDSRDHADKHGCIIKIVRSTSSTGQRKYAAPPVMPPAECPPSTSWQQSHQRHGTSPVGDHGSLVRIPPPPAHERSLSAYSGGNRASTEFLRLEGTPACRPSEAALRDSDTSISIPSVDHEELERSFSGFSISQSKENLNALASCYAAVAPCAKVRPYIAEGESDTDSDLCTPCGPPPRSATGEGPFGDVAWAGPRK
KCNQ2 pot: potentiators of rat KCNQ2 potassium channel | Potassium voltage-gated channel subfamily KQT member 2 (Rattus norvegicus), O88943 | CHO-K1 KCNQ2, FluxOR thallium flux fluorescence; active compounds read high | B-score at 10 µM | actives 0.54% (n = 310,000) | AID 2239, 2010;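 active means fluorescence ratio B-score at least 3 SD of library B-scores, with initial fluorescence B-score within 3 of them, cut at about 5.3 in these data; same plate scores as AID 2156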;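 further: B-score of peak minus minimum over baseline fluorescence ratio after K+ and Tl+ stimulus; positive B-score means potentiation of KCNQ2 with more thallium influx and brighter signal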
Large screens that a line does not name were inactive.

Cc1ccc(-n2nc3c(c2NC(=O)c2c(-c4ccccc4Cl)noc2C)CSC3)cc1	KCNQ2 block -7.4
O=C(NCC1CCCO1)/C(=C\c1ccccc1F)NC(=O)c1ccccc1 (stereo not given)	none (no result: KCNQ2 pot)
COc1ccc(C(=O)NCC(c2ccco2)N2CCc3ccccc3C2)cc1 (stereo not given)	none (no result: KCNQ2 pot)
COc1ccc(CNc2ncc(-c3ccccc3)n2C)c2ccccc12	KCNQ2 block -5.7
COc1ccc(Cl)cc1NC(=O)CN(C1CCCCC1)S(C)(=O)=O	KCNQ2 block -5.9
Oc1ccccc1CN1CCC(C(O)(c2ccccc2)c2ccccc2)CC1	none (no result: KCNQ2 pot)
COC(CNC(=O)c1coc2nc3ccccc3nc12)OC	none
N#Cc1nc(COc2ccc(Cl)cc2Cl)oc1N1CCN(c2ccccc2)CC1	KCNQ2 block -7.7
CC(C)CCNC(=O)C1CCN(S(=O)(=O)c2ccc3c(c2)CC(C)N3C(=O)C2CCC2)CC1 (stereo not given)	none
O=[N+]([O-])c1ccccc1Oc1cnc2ccccc2n1	none
COc1ccc(CNc2ncc(-c3ccc(F)cc3)n2C)c2ccccc12	KCNQ2 block -6.23
CC1C/C(=C\c2ccccc2[N+](=O)[O-])c2nc3ccccc3c(C(=O)O)c2C1 (stereo not given)	KCNQ2 block -5.8
CCN(CC)S(=O)(=O)c1cc(C(=O)OCC(=O)NC2CCCc3ccccc32)ccc1C (stereo not given)	KCNQ2 block -7.7
CC(=O)NNC(=O)c1[nH]c2ccc(Br)cc2c1-c1ccccc1	none
Cc1cc(C)n(CC(=O)NC2CCCN(Cc3ccc(Cl)cc3)C2)n1 (stereo not given)	none
CCOC(=O)N(NC(=O)C(O)(c1ccccc1)c1ccccc1)c1ccccc1	KCNQ2 block -6.1
CCCC1(c2ccccc2)NC(=O)N(CC(=O)NCc2ccc(OC)cc2)C1=O (stereo not given)	none (no result: KCNQ2 pot)
S=c1[nH]c2ccc(Cl)cc2s1	KCNQ2 pot 21
CN(C)c1ccc(P(=O)(OCc2ccccc2)C(O)c2ccccc2)cc1 (stereo not given)	none (no result: KCNQ2 pot)
CCOC(=O)c1ccccc1NS(=O)(=O)c1ccc(C)cc1	none (no result: KCNQ2 pot)
CCCN(CC1CC1)c1nc(N)c(C#N)c(CC#N)c1C#N	none (no result: KCNQ2 pot)
COc1ccc(/C=C/C(=O)N(Cc2cccs2)C2CCS(=O)(=O)C2)cc1 (stereo not given)	none (no result: KCNQ2 pot)
COc1ccccc1CNC(=O)CN(CCc1ccccc1)S(C)(=O)=O	none (no result: KCNQ2 pot)
COc1ccccc1N1CCN(Cc2nc(N)nc(Nc3ccc(C)c(Cl)c3)n2)CC1	KCNQ2 pot 8.89
O=C(CC1C(=O)NCCN1CC(c1ccccc1)c1ccccc1)NC1CC1 (stereo not given)	none (no result: KCNQ2 pot)
CCOc1cc(CNCc2cccs2)cc(Br)c1OCC	none (no result: KCNQ2 pot)
Cc1ccc(NC(=O)C(OC(=O)c2ccccc2Cl)c2ccccc2)cc1Cl (stereo not given)	none (no result: KCNQ2 pot)
CCN(CC)CCNc1nc(-c2ccccc2)nnc1C(F)(F)F	KCNQ2 pot 9
O=S1(=O)CCN(C(CCO)c2cccc(C(F)(F)F)c2)CC1 (stereo not given)	none (no result: KCNQ2 pot)
CN1CCN(NC(=O)c2cc(-c3ccc(Cl)s3)nc3ccccc23)CC1	none (no result: KCNQ2 pot)
COc1ccc(OCC(=O)N2CCc3ccccc3C2)cc1	none (no result: KCNQ2 pot)
COc1ccc(NC(=O)c2cc(-c3ccc(OC)c(OC)c3)nc3ccccc23)c(OC)c1	KCNQ2 block -5.9
CC(C)CC(NC(=O)OC(C)(C)C)c1cn([C@@H](Cc2ccc(O)cc2)C(=O)N2CCN(C(=O)OC(C)(C)C)CC2)nn1 (stereo not given in full)	none (no result: KCNQ2 pot)
Cc1ccc(NC(=O)c2c3c(nc4ccccc24)CCC3)cc1	none (no result: KCNQ2 pot)
O=C(Nc1cccc(-n2cccn2)c1)C1CCCN(Cc2cc3ccccc3[nH]2)C1 (stereo not given)	KCNQ2 block -8.2
COc1ccccc1-c1cnn2c(NCCc3ccccc3)cc(C)nc12	KCNQ2 block -7.1
O=C(Cc1ccccc1)Nc1ccccc1N1CCOCC1	none (no result: KCNQ2 pot)
CCC1=Nc2cc(C(=O)N3CCCCC3)ccc2Sc2ccc(C)cc21	KCNQ2 block -5.87
O=C(c1ccc(Cl)c(Cl)c1)N1CCC(=O)N(C(CO)Cc2ccccc2)CC1 (stereo not given)	none
CC(=O)c1ccc(N2CCN(C(=O)c3ccc(NC4=NC5CS(=O)(=O)CC5S4)cc3)CC2)cc1 (stereo not given)	none (no result: KCNQ2 pot)
Cc1cccc(C)c1NC(=O)CN(C1CCCCC1)S(C)(=O)=O	none
Cc1ccc(-c2ccc(C(=O)Nc3ccccc3)o2)c2ccccc12	KCNQ2 block -5.7
COc1ccc(NC(=O)[C@@H](NC(N)=O)C(C)C)cc1Cl	none
COc1ccccc1OCCNC(=O)Nc1cc(F)c(F)cc1Cl	none
COc1ccc(C2CC(c3ccccc3)Nc3nc(NC(=O)c4ccco4)nn32)cc1 (stereo not given)	none
CC(C)S(=O)(=O)C1=NSC2=NC(=O)/C(=C\c3ccc(-c4ccccc4)o3)C(=N)N21	KCNQ2 block -5.9
Cc1ccc(S(=O)(=O)C/N=C(/NC(=S)N(c2ccccc2)c2ccccc2)c2ccccc2)cc1	KCNQ2 block -5.9
O=C(Cc1cccs1)NCc1ccccc1Br	none (no result: KCNQ2 pot)
CSCCC(NS(=O)(=O)c1cccs1)C(=O)NCc1ccc(C)cc1 (stereo not given)	KCNQ2 pot 9.6
O=C(Nc1nnc(CCc2ccccc2)s1)c1cccc(F)c1	none
O=C(N/C(=C\c1ccc(Br)cc1)C(=O)N1CCOCC1)c1ccc([N+](=O)[O-])cc1	KCNQ2 block -5.94
C#Cc1ccc([C@H]2C=C(C(=O)N3CCN(Cc4ccc5c(c4)OCO5)CC3)O[C@@H](OCC)[C@@H]2CCCO)cc1	none (no result: KCNQ2 pot)
CN(C)CC/C=C1\c2ccc(F)cc2Sc2cc(F)c(Cl)cc21	none (no result: KCNQ2 pot)
CCCCOC(=O)Cn1c(=O)c2c(nc(Br)n2Cc2ccccc2)n(C)c1=O	KCNQ2 block -7.5
Cc1ccc(NC(=O)NCCN2CCCCC2)cc1C	none
CC(=O)C(Cc1ccccc1)NC(=O)CN1CCc2ccccc2C1 (stereo not given)	none (no result: KCNQ2 pot)
NS(=O)(=O)c1ccc(CNC(=O)CNC(=O)c2ccc(Br)o2)cc1	none
COc1ccc(-n2nc3c(c2NC(=O)C(C)Oc2ccccc2)CS(=O)C3)cc1 (stereo not given)	none (no result: KCNQ2 pot)
O=c1[nH]cnc2c1sc1nc(-c3ccccc3)c3c(c12)CCCC3	none
O=C(CCCCCN1C(=O)[C@@H]2Cc3ccccc3CN2C1=O)Nc1cccc(F)c1	KCNQ2 block -5.8
O=C(c1cccc(-c2nnc(-c3ccccc3)o2)c1)N1CCCCCC1	KCNQ2 block -5.8
CC(=O)NC1C(OCc2ccccc2)OC2COC(c3ccccc3)OC2C1OCC(=O)O (stereo not given)	none
COc1ccc(CC(=O)Nc2cccc(-c3nnc(-c4ccc(C)cc4)o3)c2)cc1OC	none (no result: KCNQ2 pot)
CCc1noc(C)c1C(=O)N1CCCC1	none
Cc1cc(CN2CCCC(C(=O)Nc3cccc(-n4cccn4)c3)C2)cc(C)c1O (stereo not given)	none (no result: KCNQ2 pot)
Fc1cccc(CSc2ccc(-c3ccc4c(c3)OCO4)nn2)c1	none (no result: KCNQ2 pot)
O=C(CO/N=C/c1ccccc1Cl)N1CCCc2ccccc21	KCNQ2 block -6.1
Cc1nc(-c2ccc(C(=O)Nc3cc(S(N)(=O)=O)ccc3C)cc2)cs1	none
COc1ccccc1C1=NOC(Cn2c(NCCOCCO)nc3c2c(=O)n(C)c(=O)n3C)C1 (stereo not given)	none (no result: KCNQ2 pot)
C=CCn1c(SCc2c(C)noc2C)nc2cc(C(=O)O)ccc2c1=O	none
COc1ccc(/C=C/C(=O)Nc2ccccc2C(=O)N2CCCC2)cc1	none (no result: KCNQ2 pot)
C=CCn1c(COc2ccccc2)nnc1SCC(=O)N/N=C/c1ccc(C)cc1	none (no result: KCNQ2 pot)
CSc1nc(-c2cccs2)c(C#N)c(=O)[nH]1	none
Oc1[nH]c2c(Cl)cc(Cl)cc2c1N=NC(=S)NCC1CCCO1 (stereo not given)	KCNQ2 pot 10.9
CCC(C)NC(=O)c1cc(S(=O)(=O)N2CCCCC2)c[nH]1 (stereo not given)	none

High-throughput results as filed in PubChem BioAssay.
